# Bioassay records as filed in PubChem BioAssay.
# MEX-5 binding = C. elegans MEX-5 TCR-2 RNA binding activity. Q9XUB2. MEX-5/FITC-TCR2 RNA binding, fluorescence polarization; stronger effect = lower value. activity score (negative = inhibition of binding), % at 10 µM. hit rate 0.38% among 300,000. AID 1832;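 active = inhibition past about -25% in most replicates, and total fluorescence under double the plate's negative control median, limit read from the data; inconclusive = replicates evenly split on the limit, or fluorescence at least double controls; inactive = too little inhibition in most replicates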;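 also: 0% = DMSO and -100% = 5 µM competing unlabeled TCR2 RNA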
# eLon inh = E. coli protease La inhibition | P0A9M0 | purified E. coli Lon protease, fluorescence polarization | inhibition, % at 7.94 µM | hit rate 0.42% among 360,000 | AID 602123; in the data active = inhibition above about 13%, passing the limit was not always enough;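 also: 0% = enzyme with probe and DMSO and 100% = no enzyme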
# Target sequence (P0A9M0 whole entry, looked up): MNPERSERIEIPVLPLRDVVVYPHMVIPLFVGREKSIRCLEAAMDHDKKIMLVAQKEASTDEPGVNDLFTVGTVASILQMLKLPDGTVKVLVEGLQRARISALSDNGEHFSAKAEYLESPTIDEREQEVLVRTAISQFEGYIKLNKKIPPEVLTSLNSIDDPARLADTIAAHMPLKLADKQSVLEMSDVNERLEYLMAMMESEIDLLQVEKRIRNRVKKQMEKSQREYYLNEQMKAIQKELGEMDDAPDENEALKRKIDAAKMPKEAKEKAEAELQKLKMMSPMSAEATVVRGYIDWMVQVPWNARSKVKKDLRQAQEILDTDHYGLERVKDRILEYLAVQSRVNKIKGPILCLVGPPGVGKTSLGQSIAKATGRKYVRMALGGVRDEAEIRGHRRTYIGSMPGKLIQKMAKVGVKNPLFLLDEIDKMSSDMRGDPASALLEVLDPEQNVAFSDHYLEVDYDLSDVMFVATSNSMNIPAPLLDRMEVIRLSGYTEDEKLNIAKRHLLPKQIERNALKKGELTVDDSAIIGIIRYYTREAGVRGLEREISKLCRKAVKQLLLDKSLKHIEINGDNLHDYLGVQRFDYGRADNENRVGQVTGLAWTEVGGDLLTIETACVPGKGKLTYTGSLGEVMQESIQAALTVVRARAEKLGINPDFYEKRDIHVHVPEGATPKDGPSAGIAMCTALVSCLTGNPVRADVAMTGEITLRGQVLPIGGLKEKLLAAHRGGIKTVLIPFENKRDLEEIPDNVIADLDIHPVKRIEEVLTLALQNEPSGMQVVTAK
# GLD-1 RNA inh = GLD-1-TGE RNA interaction inhibition (C. elegans) | AID 2280 | hit rate 0.44% among 320,000 | inhibition, % at 5.96 µM | Q17339 | purified GLD-1 + fluorescein TGE RNA, fluorescence polarization;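 active = percent inhibition above a per-plate cutoff, the plate mean of test compounds plus 3 SD, cut at about 30% in these data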;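 also: 0% = DMSO wells with GLD-1 and probe and 100% = wells lacking GLD-1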
# EBV gp42 inh = blocks Epstein-Barr virus glycoprotein 42 binding; hit rate 0.42% among 220,000; Q1HVG2; Fluorescence polarization binding assay, mP read-out; inhibition, % (tested at 21.74 µM); in the data active = inhibition above about 50%
# MCL1 BIM primary = disrupts human MCL1 binding to BIM-BH3 peptide; hit rate 0.68% among 320,000; GST-MCL1 / FITC-Bim-BH3 fluorescence polarization; Q07820; inhibition, % at 10.9 µM;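 active = inhibition above the mean inhibition of all tested compounds plus 3 SD, set per campaign, cut at about 40% in these data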;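 also: 0% = DMSO wells and 100% = unlabeled Bim-BH3 peptide control; higher means more loss of mP so more displacement of Bim peptide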
# BCLXL inh = Bcl-xL (human) inhibition; Q07817; GST-Bcl-xL / FITC-Bim BH3 peptide fluorescence polarization; inhibition, % at 10.9 µM; hit rate 0.7% among 320,000; AID 2129;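 active = inhibition above the mean of all tested compounds plus 3 SD, cutoff set per campaign, cut at about 30% in these data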;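 also: 0% = DMSO wells and 100% = unlabeled Bim-BH3 peptide competitor; inhibitors lower millipolarization by displacing the labeled peptide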
# BCLXL inh confirm = Bcl-xL (human) inhibition, MCL1 counter-screen confirmation | GST-Bcl-xL / FITC-Bim BH3 peptide FP binding | shares compounds with MCL1 BIM primary | inhibition, % at 10.9 µM | hit rate 54% among 1,700;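 active = inhibition above a cutoff equal to the mean inhibition of all tested compounds plus 3 SD, cut at about 30% in these data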;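 also: 0% = DMSO wells and 100% = unlabeled Bim BH3 control peptide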
# MCL1 BIM confirm = MCL1-BIM-BH3 interaction inhibition, confirmation | shares compounds with MCL1 BIM primary | GST-MCL1 / FITC-Bim-BH3 fluorescence polarization | inhibition, % at 10.9 µM | hit rate 61% among 1,700 | AID 2168;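 active = inhibition above the average of all tested compounds plus 3 SD, cut at about 40% in these data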;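 also: 0% = DMSO wells and 100% = unlabeled Bim-BH3 control peptide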
# An asterisk follows results filed as active; ? = inconclusive; nt = not tested or not shown; + = active, no number. Compounds with a hit are over-represented: about 1.5% of the library has one in this group of screens.
SMILES,MEX-5 binding,eLon inh,GLD-1 RNA inh,EBV gp42 inh,MCL1 BIM primary,BCLXL inh,BCLXL inh confirm,MCL1 BIM confirm
CCOc1ccc(N2C(=O)/C(=C/c3ccco3)C(=O)NC2=S)cc1,1,-21,-22,nt,-25,-18,nt,nt
CCCOC(=O)c1ccccc1C(=O)OCCC,nt,6,3,nt,-1,4,nt,nt
O=C(CCc1ccccc1)N1Cc2cc(-c3ccccc3)ccc2-n2nncc2C1,nt,1,nt,nt,nt,nt,nt,nt
CN(C)[C@@H]1C(=O)C(C(N)=O)=C(O)[C@@]2(O)C(=O)C3=C(O)c4c(O)cccc4[C@@](C)(O)C3[C@H](O)C12 (some centres undefined),-11,71,77*,nt,+,153*,37*,87*
CN1CCc2cc(O)cc3c2[C@H]1Cc1ccc(O)c(O)c1-3,-85*,-6,5,nt,48*,28,54*,54*
Cc1ccccc1NC(=O)Cc1nc(COC(=O)Cc2ccccc2)cs1,nt,-7,137*,nt,+,152*,12,6
CN1CCc2nc3sc(C#N)c(N)c3c(-c3cccs3)c2C1,0,1,4,-12,22,20,nt,nt
CN1CCCCC1Cc1ccccc1 (centres undefined),nt,-13,nt,nt,nt,nt,nt,nt
CC(CCN1CC1)=NNC(=O)Nc1cccc2ccccc12,nt,-3,nt,nt,nt,nt,nt,nt
O=C1CN=C(c2cccc(Br)c2)c2cc(Br)ccc2N1,2,5,0,nt,-2,5,nt,nt
Cc1ccccc1N1CCN(Cc2ccc3c(c2)OCO3)CC1,0,8,0,nt,8,2,nt,nt
COC(=O)C1=C(c2ccc(F)cc2F)C[C@@H]2CC[C@H]1N2C(=O)NCCOc1ccccc1,nt,12,13,nt,119*,11,6,0
CN1CCc2nc(N)c(C#N)c(-c3ccccc3)c2C1,-2,1,46*,-10,69*,61*,12,20
COc1ccc(CN2Cc3cc(-c4cccc(F)c4)ccc3-n3nncc3C2)cc1,nt,7,nt,nt,nt,nt,nt,nt
CCN(CC)C(=O)c1ccc2c(c1)C1C(Cl)C(Sc3ccccc3[N+](=O)[O-])CC1C(C(=O)O)N2 (centres undefined),-56*,4,17,2,95*,86*,34*,37
Cc1ccccc1N1C(=O)/C(=C/c2ccco2)C(=O)NC1=S,-2,nt,6,nt,98*,97*,97*,99*
O=c1[nH]c(=S)n(-c2ccc(Br)cc2)c(O)c1C=Nc1ccc(N2CCOCC2)cc1,-2,-48,-19,86*,+,170*,+,+
O=C1NC(=S)NC(=O)C1=Cc1ccc(Br)s1,-3,-34,-13,nt,46*,15,20,53*
COC(=O)C1=C(c2ccc(OCc3ccccc3)cc2)C[C@@H]2CC[C@H]1N2C(=O)NCc1ccccc1C(F)(F)F,nt,3,nt,nt,nt,nt,nt,nt
Cc1ccc2c(c1Cl)NC(C(=O)O)C1CC(Sc3ccccc3[N+](=O)[O-])C(Cl)C21 (centres undefined),-2,11,-8,3,59*,27,-22,-32
COc1ccc2c(c1)NP(=S)(Oc1ccccc1)N2 (centres undefined),-47*,7,13,9,57*,50*,56*,82*
O=c1[nH]c(=S)n(-c2ccccc2F)c(O)c1C=Nc1ccc(N2CCOCC2)cc1,-6,-18,-6,31,-50,-29,nt,nt
Cc1ccc2c(c1)NP(=S)(Oc1ccccc1)N2 (centres undefined),nt,5,nt,nt,nt,nt,nt,nt
O=C1NC(=O)C(=C/C=C/c2coc3ccc(Br)cc3c2=O)C(=O)N1,-2,nt,11,-14,74*,86*,92*,111*
CCCCn1c(O)c(C(=O)/C=C/c2c[nH]c3ccccc23)c(=O)[nH]c1=O,-10,-53,28,-220,85*,-7,-35,-52
SMILES,MEX-5 binding,eLon inh,GLD-1 RNA inh,EBV gp42 inh,MCL1 BIM primary,BCLXL inh,BCLXL inh confirm,MCL1 BIM confirm
Cc1ccc2c(c1)C1C[N+](C)(CC(=O)c3ccc(Cl)cc3Cl)CCC1N2C(=O)c1ccc(F)cc1 (centres undefined),nt,2,1,nt,nt,nt,nt,nt
O=[N+]([O-])c1ccc(NCc2ccc(Cl)cc2)c2ccncc12,0,-5,1,nt,1,6,nt,nt
CCOC(=O)c1ccccc1C(=O)OCC,0,8,43*,nt,74*,63*,60*,72*
N#CC(C#N)=Cc1ccc(-c2ccccc2F)o1,nt,-13,12,101*,100*,62*,123*,150*
CN(C)C1C(=O)C(C(N)=O)=C(O)C2(O)C(=O)C3=C(O)c4c(O)cccc4C(C)(O)C3CC12 (centres undefined),?,7,9,nt,62*,30*,14,20
O=[N+]([O-])c1ccc(NCc2ccccc2)c2nonc12,-36*,nt,198*,-62,175*,147*,167*,197*
CN1CN(c2ccccc2)C2(CCN(CCCSc3ccccc3NC(=O)/C=C/c3ccccc3)CC2)C1=O,nt,-10,nt,nt,nt,nt,nt,nt
C#CC1(OC(=O)c2ccccc2)CC(C)N(C)CC1C (centres undefined),2,16,nt,nt,nt,nt,nt,nt
C=CCn1c(O)c(C(CC)=Nc2ccc(N(C)C)cc2)c(=O)[nH]c1=O,-1,9,22,-15,45*,29,18,10
CCC(C)c1ccc(N2C(=O)NC(=O)/C(=C/c3cccn3CCOc3ccc(C)cc3)C2=O)cc1 (centres undefined),-16,-13,-15,8,113*,80*,42*,53*
CCN1CCC(NCC2CCCCC2)CC1,1,-2,5,nt,-3,-1,nt,nt
CCN(CC)c1ccc(/C=C2/C(=O)NC(=O)N(CC3CCCO3)C2=O)cc1 (centres undefined),-4,3,30,-158,50*,52*,16,-24
O=C(O)c1ccc2c(c1)C1C(Cl)C(Sc3ccccc3[N+](=O)[O-])CC1C(c1cccc([N+](=O)[O-])c1)N2 (centres undefined),nt,2,nt,15,nt,nt,nt,nt
O=C1NC(=O)N(CC2CCCO2)C(=O)/C1=C/c1cccs1 (centres undefined),-2,1,-8,-26,10,9,nt,nt
CC(C)(O)[C@H]1O[C@H]2CC[C@@]3(C)[C@@](O)(CC[C@H]4Cc5c([nH]c6ccccc56)[C@@]43C)C2=CC1=O,-28*,nt,74*,53*,100*,83*,60*,76*
O=[N+]([O-])c1ccc(N2CCCC(C(F)(F)F)C2)c2ccncc12 (centres undefined),0,-3,5,nt,-2,2,nt,nt
